# Test results as given in the supplement of paper PMC8728848.
# The full list was thinned out, with the strongest signals kept by preference.
# B1: PX14375D-bvu-513-34-513 (Bacteroides vulgatus) (protein)
# chain: TEDTFWKDETDFNLALTSCYTPLKNALNGGYYGTRGVMLRIARADEVDFRNDISDVYTVNRFTNSNTNSLTQGMFYQFYNALYRTNSIMQKLEEKKEQFSTDFQNSVKGECLFIRGFYLFQLAKEFKDAPLRLTASQSPSTFPLAKSSQADIWAQAKEDLKTAASLLPITNKIGKPTQGAAYAALGKIYVYEENWQEAINVLEPLTQNPYTYKLVEDFNWNFDDTHENNAESIFELLIEDVGGTDLWGDGENINSTQSNTRPKEYAAAEVGGWYEANPTQQIMDIFWKEKDKDGNFDYRARCSVAWDYEGCTYYQRPFREVFAQDKWKTYWILKYQNWKTQKDEPAPPKSFINERAIRYADVLLMLAEAYMNKGALDTSIGYINQIRRRANLNDYSGPITKEGVFEDLVHQRAIEFFVEGERFYDLRRWGLLEQTLKTCDDTRYKNYQTGKSDNINKFNYFPIPAKELDTNPLCTPSEGW
# Key:
# Experiment in all cases: glycan array binding signal (z-score within array); higher = stronger binding
# Conditions in all cases: glycan notation: IUPAC condensed, linker removed
# Fuc(a1-2)Gal = target: Fuc(a1-2)Gal
# Summary of the method: (§1)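 From the Consortium for Functional Glycomics database, 3228 arrays were curated, keeping only those whose protein sequence was available. Binding is given as a within-array Z-score averaged across arrays sharing a protein sequence and across linkers. Negative Z-scores can be read as non-binding.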
# Fuc(a1-2)Gal(b1-3)GlcNAc = target: Fuc(a1-2)Gal(b1-3)GlcNAc
# Summary of the method: as §1
# [1] = target: Fuc(a1-2)Gal(b1-3)GlcNAc(b1-2)Man(a1-3)[Fuc(a1-2)Gal(b1-3)GlcNAc(b1-2)Man(a1-6)]Man(b1-4)GlcNAc(b1-4)GlcNAc
# Summary of the method: as §1
# [2] = target: Fuc(a1-2)Gal(b1-3)GlcNAc(b1-2)Man(a1-3)[Fuc(a1-2)Gal(b1-3)GlcNAc(b1-2)Man(a1-6)]Man(b1-4)GlcNAc(b1-4)[Fuc(a1-6)]GlcNAc
# Summary of the method: as §1
# [3] = target: Fuc(a1-2)Gal(b1-3)GlcNAc(b1-3)GalNAc
# Summary of the method: as §1
# [4] = target: Fuc(a1-2)Gal(b1-3)[Fuc(a1-4)]GlcNAc(b1-2)Man(a1-3)[Fuc(a1-2)Gal(b1-3)[Fuc(a1-4)]GlcNAc(b1-2)Man(a1-6)]Man(b1-4)GlcNAc(b1-4)[Fuc(a1-6)]GlcNAc(b1-4)[Fuc(a1-6)]GlcNAc
# Summary of the method: as §1
# Fuc(a1-2)Gal(b1-4)GlcNAc = target: Fuc(a1-2)Gal(b1-4)GlcNAc
# Summary of the method: as §1
# [5] = target: Fuc(a1-2)Gal(b1-4)[Fuc(a1-3)]GlcNAc(b1-2)Man(a1-3)[Fuc(a1-2)Gal(b1-4)[Fuc(a1-3)]GlcNAc(b1-2)Man(a1-6)]Man(b1-4)GlcNAc(b1-4)[Fuc(a1-6)]GlcNAc
# Summary of the method: as §1
# Fuc(a1-2)Gal6S(b1-4)Glc = target: Fuc(a1-2)Gal6S(b1-4)Glc
# Summary of the method: as §1
# [6] = target: Fuc(a1-2)[Gal(a1-3)]Gal(b1-3)GlcNAc(b1-3)GalNAc
# Summary of the method: as §1
# [7] = target: Fuc(a1-2)[Gal(a1-4)]Gal(b1-4)GlcNAc
# Summary of the method: as §1
# [8] = target: Fuc(a1-3)[Gal(b1-4)]GlcNAc(b1-2)Man
# Summary of the method: as §1
# [9] = target: Fuc(a1-3)[Gal(b1-4)]GlcNAc(b1-2)Man(a1-3)[Fuc(a1-3)[Gal(b1-4)]GlcNAc(b1-2)Man(a1-6)]Man(b1-4)GlcNAc(b1-4)GlcNAc
# Summary of the method: as §1
# [10] = target: Fuc(a1-3)[Gal(b1-4)]GlcNAc(b1-6)GalNAc
# Summary of the method: as §1
# [11] = target: Gal(a1-3)Gal(b1-3)GlcNAc(b1-2)Man
# Summary of the method: as §1
# [12] = target: Gal(a1-3)Gal(b1-4)GlcNAc(b1-6)GalNAc
# Summary of the method: as §1
# [13] = target: Gal(a1-3)[Gal(a1-4)]Gal(b1-4)GlcNAc
# Summary of the method: as §1
# Gal(a1-4)Gal(b1-4)GlcNAc = target: Gal(a1-4)Gal(b1-4)GlcNAc
# Summary of the method: as §1
# Gal(b1-2)Gal = target: Gal(b1-2)Gal
# Summary of the method: as §1
# Gal(b1-4)GlcNAc = target: Gal(b1-4)GlcNAc
# Summary of the method: as §1
# [14] = target: Gal(b1-4)GlcNAc(b1-3)Gal(b1-4)Glc
# Summary of the method: as §1
# [15] = target: Gal(b1-4)GlcNAc(b1-3)Gal(b1-4)GlcNAc(b1-2)Man(a1-3)[Gal(b1-4)GlcNAc(b1-3)Gal(b1-4)GlcNAc(b1-2)Man(a1-6)]Man(b1-4)GlcNAc(b1-4)GlcNAc
# Summary of the method: as §1
# GalNAc(b1-3)Gal = target: GalNAc(b1-3)Gal
# Summary of the method: as §1
# [16] = target: GalNAc(b1-3)Gal(a1-4)Gal(b1-4)GlcNAc(b1-3)Gal(b1-4)Glc
# Summary of the method: as §1
# Glc(b1-4)Glc = target: Glc(b1-4)Glc
# Summary of the method: as §1
# [17] = target: GlcA3S(b1-3)Gal(b1-4)GlcNAc(b1-3)Gal(b1-4)Glc
# Summary of the method: as §1
# [18] = target: GlcNAc(b1-2)[GlcNAc(b1-4)]Man(a1-3)[GlcNAc(b1-4)][GlcNAc(b1-2)Man(a1-6)]Man(b1-4)GlcNAc(b1-4)GlcNAc
# Summary of the method: as §1
# GlcNAc(b1-3)Gal(b1-4)Glc = target: GlcNAc(b1-3)Gal(b1-4)Glc
# Summary of the method: as §1
# [19] = target: GlcNAc(b1-3)Gal(b1-4)GlcNAc(b1-2)Man(a1-3)[GlcNAc(b1-3)Gal(b1-4)GlcNAc(b1-2)Man(a1-6)]Man(b1-4)GlcNAc(b1-4)[Fuc(a1-6)]GlcNAc
# Summary of the method: as §1
# [20] = target: GlcNAc(b1-3)Gal(b1-4)GlcNAc(b1-3)Gal(b1-4)GlcNAc(b1-2)Man(a1-3)[GlcNAc(b1-3)Gal(b1-4)GlcNAc(b1-3)Gal(b1-4)GlcNAc(b1-2)Man(a1-6)]Man(b1-4)GlcNAc(b1-4)[Fuc(a1-6)]GlcNAc
# Summary of the method: as §1
# [21] = target: GlcNAc(b1-3)Gal(b1-4)GlcNAc(b1-3)Gal(b1-4)GlcNAc(b1-3)Gal(b1-4)GlcNAc(b1-2)[GlcNAc(b1-3)Gal(b1-4)GlcNAc(b1-3)Gal(b1-4)GlcNAc(b1-3)Gal(b1-4)GlcNAc(b1-6)]Man(a1-6)[GlcNAc(b1-3)Gal(b1-4)GlcNAc(b1-3)Gal(b1-4)GlcNAc(b1-3)Gal(b1-4)GlcNAc(b1-2)Man(a1-3)]Man(b1-4)GlcNAc(b1-4)[Fuc(a1-6)]GlcNAc
# Summary of the method: as §1
# Man(a1-2)Man(a1-3)Man = target: Man(a1-2)Man(a1-3)Man
# Summary of the method: as §1
# [22] = target: Man(a1-3)[Man(a1-6)]Man(b1-4)GlcNAc(b1-4)GlcNAc
# Summary of the method: as §1
# [23] = target: Neu5Ac(a2-3)Gal(b1-3)GlcNAc(b1-3)GalNAc
# Summary of the method: as §1
# [24] = target: Neu5Ac(a2-3)Gal(b1-3)[Fuc(a1-4)]GlcNAc
# Summary of the method: as §1
# [25] = target: Neu5Ac(a2-3)Gal(b1-4)GlcNAc(b1-2)Man(a1-3)[Neu5Ac(a2-3)Gal(b1-4)GlcNAc(b1-2)Man(a1-6)]Man(b1-4)GlcNAc(b1-4)[Fuc(a1-6)]GlcNAc
# Summary of the method: as §1
# [26] = target: Neu5Ac(a2-3)Gal(b1-4)[Fuc(a1-3)]GlcNAc(b1-3)GalNAc
# Summary of the method: as §1
# [27] = target: Neu5Ac(a2-6)Gal(b1-4)GlcNAc(b1-2)Man
# Summary of the method: as §1
# [28] = target: Neu5Ac(a2-6)Gal(b1-4)GlcNAc(b1-2)Man(a1-3)[GlcNAc(b1-2)Man(a1-6)]Man(b1-4)GlcNAc(b1-4)GlcNAc
# Summary of the method: as §1
# [29] = target: Neu5Ac(a2-6)Gal(b1-4)GlcNAc(b1-2)Man(a1-3)[Neu5Ac(a2-6)Gal(b1-4)GlcNAc(b1-2)Man(a1-6)]Man(b1-4)GlcNAc(b1-4)GlcNAc
# Summary of the method: as §1
# [30] = target: Neu5Ac(a2-6)Gal(b1-4)GlcNAc(b1-2)Man(a1-6)Man(b1-4)GlcNAc(b1-4)GlcNAc
# Summary of the method: as §1
# [31] = target: Neu5Ac(a2-6)GlcNAc(b1-4)GlcNAc(b1-4)GlcNAc
# Summary of the method: as §1
# [32] = target: Neu5Ac(a2-8)Neu5Gc(a2-3)Gal(b1-4)GlcNAc
# Summary of the method: as §1
# Neu5Gc(a2-3)Gal(b1-4)Glc = target: Neu5Gc(a2-3)Gal(b1-4)Glc
# Summary of the method: as §1
# Neu5Gc(a2-6)GalNAc = target: Neu5Gc(a2-6)GalNAc
# Summary of the method: as §1
# [33] = target: Neu5Gc(a2-8)Neu5Gc(a2-3)Gal(b1-4)GlcNAc(b1-3)Gal(b1-4)GlcNAc
# Summary of the method: as §1
binder,measurement,setting,value
B1,glycan array binding signal (z-score),Fuc(a1-2)Gal,0.373
same,glycan array binding signal (z-score),Fuc(a1-2)Gal(b1-3)GlcNAc,-0.892
same,glycan array binding signal (z-score),[1],1.56
same,glycan array binding signal (z-score),[2],0.425
same,glycan array binding signal (z-score),[3],-0.35
same,glycan array binding signal (z-score),[4],2.03
same,glycan array binding signal (z-score),Fuc(a1-2)Gal(b1-4)GlcNAc,0.501
same,glycan array binding signal (z-score),[5],1.81
same,glycan array binding signal (z-score),Fuc(a1-2)Gal6S(b1-4)Glc,-0.059
same,glycan array binding signal (z-score),[6],-0.366
same,glycan array binding signal (z-score),[7],-0.107
same,glycan array binding signal (z-score),[8],2.96
same,glycan array binding signal (z-score),[9],-0.56
same,glycan array binding signal (z-score),[10],0.851
same,glycan array binding signal (z-score),[11],-0.81
same,glycan array binding signal (z-score),[12],0.081
same,glycan array binding signal (z-score),[13],2.92
same,glycan array binding signal (z-score),Gal(a1-4)Gal(b1-4)GlcNAc,0.227
same,glycan array binding signal (z-score),Gal(b1-2)Gal,-0.667
same,glycan array binding signal (z-score),Gal(b1-4)GlcNAc,0.126
same,glycan array binding signal (z-score),[14],-0.017
same,glycan array binding signal (z-score),[15],1.87
same,glycan array binding signal (z-score),GalNAc(b1-3)Gal,-0.306
same,glycan array binding signal (z-score),[16],0.403
same,glycan array binding signal (z-score),Glc(b1-4)Glc,0.371
same,glycan array binding signal (z-score),[17],-0.213
same,glycan array binding signal (z-score),[18],-0.188
same,glycan array binding signal (z-score),GlcNAc(b1-3)Gal(b1-4)Glc,-0.384
same,glycan array binding signal (z-score),[19],1.56
same,glycan array binding signal (z-score),[20],1.62
same,glycan array binding signal (z-score),[21],2.65
same,glycan array binding signal (z-score),Man(a1-2)Man(a1-3)Man,-1
same,glycan array binding signal (z-score),[22],0.478
same,glycan array binding signal (z-score),[23],-0.439
same,glycan array binding signal (z-score),[24],1.67
same,glycan array binding signal (z-score),[25],-0.211
same,glycan array binding signal (z-score),[26],1.33
same,glycan array binding signal (z-score),[27],-0.379
same,glycan array binding signal (z-score),[28],-0.096
same,glycan array binding signal (z-score),[29],-0.145
same,glycan array binding signal (z-score),[30],0.342
same,glycan array binding signal (z-score),[31],0.337
same,glycan array binding signal (z-score),[32],18.8
same,glycan array binding signal (z-score),Neu5Gc(a2-3)Gal(b1-4)Glc,-0.166
same,glycan array binding signal (z-score),Neu5Gc(a2-6)GalNAc,-0.168
same,glycan array binding signal (z-score),[33],-0.969
